From the supplement of paper PMC11732987, “Enantioselective OTUD7B fragment discovery through chemoproteomics screening and high-throughput optimisation” (Communications Chemistry, 2025)

Assays:
Assay in all cases: log2 ratio of Biotin-Ahx-Ub-VS probe labelling (fragment/DMSO); higher = less target engagement (more negative = stronger competition), active = hit call of the paper (q ≤ 0.05, log2 ratio ≤ -1)
Conditions in all cases: compound concentration: 200 uM; treatment time: 3 h
[1] = target: T1, USP19 (UniProt O94966)
T1 sequence (whole entry): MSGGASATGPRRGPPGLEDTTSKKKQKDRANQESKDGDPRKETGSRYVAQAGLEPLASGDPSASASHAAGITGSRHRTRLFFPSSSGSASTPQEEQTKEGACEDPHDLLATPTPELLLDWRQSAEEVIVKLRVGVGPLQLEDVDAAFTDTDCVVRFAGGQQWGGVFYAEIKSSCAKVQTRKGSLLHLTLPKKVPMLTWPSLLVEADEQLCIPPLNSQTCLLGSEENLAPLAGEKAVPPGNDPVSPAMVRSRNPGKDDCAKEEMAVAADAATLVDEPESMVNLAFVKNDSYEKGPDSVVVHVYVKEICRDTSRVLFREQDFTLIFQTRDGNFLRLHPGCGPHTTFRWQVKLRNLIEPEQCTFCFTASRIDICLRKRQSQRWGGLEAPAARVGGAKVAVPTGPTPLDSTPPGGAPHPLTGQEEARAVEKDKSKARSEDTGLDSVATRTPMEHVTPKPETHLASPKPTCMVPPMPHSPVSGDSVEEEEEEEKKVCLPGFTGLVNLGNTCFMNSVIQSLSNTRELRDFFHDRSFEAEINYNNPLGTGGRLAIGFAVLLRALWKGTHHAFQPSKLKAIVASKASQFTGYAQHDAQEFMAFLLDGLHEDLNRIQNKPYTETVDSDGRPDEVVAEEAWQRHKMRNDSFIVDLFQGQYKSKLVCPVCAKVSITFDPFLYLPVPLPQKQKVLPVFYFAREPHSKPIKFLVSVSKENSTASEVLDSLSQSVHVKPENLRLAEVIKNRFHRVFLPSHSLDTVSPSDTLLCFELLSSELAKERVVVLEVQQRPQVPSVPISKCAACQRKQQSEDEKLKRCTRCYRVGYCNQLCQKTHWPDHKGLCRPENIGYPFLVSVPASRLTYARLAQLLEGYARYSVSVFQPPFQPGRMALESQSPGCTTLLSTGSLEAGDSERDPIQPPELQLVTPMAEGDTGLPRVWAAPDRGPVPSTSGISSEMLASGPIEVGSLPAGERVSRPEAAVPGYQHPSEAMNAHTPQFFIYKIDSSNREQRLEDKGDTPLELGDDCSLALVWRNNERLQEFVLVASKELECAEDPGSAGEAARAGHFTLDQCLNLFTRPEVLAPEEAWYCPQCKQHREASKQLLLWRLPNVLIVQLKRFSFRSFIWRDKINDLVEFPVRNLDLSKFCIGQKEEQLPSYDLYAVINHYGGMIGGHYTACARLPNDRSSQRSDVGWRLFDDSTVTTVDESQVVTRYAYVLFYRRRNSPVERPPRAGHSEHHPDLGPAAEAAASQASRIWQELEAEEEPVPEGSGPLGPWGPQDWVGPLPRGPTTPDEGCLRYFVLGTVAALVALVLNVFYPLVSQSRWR
Method in brief: (§1)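 HEK293T lysate in Tris/CHAPS/IGEPAL buffer with protease inhibitors (495 µg per sample) was given fragment at 200 µM or vehicle for 3 h, in triplicate. It then received Biotin-Ahx-Ub-VS at 0.5 µM final for 1 h. Labelled DUBs were NeutrAvidin-enriched, digested with LysC and trypsin, and run by diaPASEF LC-MS/MS. Values are average log2 fragment/vehicle ratios by unpaired t-test on global-median-normalised Spectronaut quantities of proteins with ≥2 unique peptides.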

[2] = target: T2, USP22 (UniProt Q9UPT9)
T2 sequence (whole entry): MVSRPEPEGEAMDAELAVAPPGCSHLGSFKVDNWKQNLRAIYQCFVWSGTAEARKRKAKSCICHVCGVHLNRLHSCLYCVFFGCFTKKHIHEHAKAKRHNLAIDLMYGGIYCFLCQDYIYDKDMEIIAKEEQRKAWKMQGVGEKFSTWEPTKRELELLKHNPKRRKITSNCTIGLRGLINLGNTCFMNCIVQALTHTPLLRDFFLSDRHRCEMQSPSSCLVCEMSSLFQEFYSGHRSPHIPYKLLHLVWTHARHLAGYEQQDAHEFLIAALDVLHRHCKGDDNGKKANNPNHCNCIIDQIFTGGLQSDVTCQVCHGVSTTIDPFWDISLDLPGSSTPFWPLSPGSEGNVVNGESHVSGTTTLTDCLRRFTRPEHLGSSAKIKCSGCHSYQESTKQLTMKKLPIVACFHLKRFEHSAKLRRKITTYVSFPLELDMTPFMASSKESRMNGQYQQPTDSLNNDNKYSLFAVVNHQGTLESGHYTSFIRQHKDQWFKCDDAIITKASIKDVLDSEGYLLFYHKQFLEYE
Method in brief: as §1

[3] = target: USP24 (UniProt Q9UPU5)
Method in brief: as §1

[4] = target: T3, USP25 (UniProt Q9UHP3)
T3 sequence (whole entry): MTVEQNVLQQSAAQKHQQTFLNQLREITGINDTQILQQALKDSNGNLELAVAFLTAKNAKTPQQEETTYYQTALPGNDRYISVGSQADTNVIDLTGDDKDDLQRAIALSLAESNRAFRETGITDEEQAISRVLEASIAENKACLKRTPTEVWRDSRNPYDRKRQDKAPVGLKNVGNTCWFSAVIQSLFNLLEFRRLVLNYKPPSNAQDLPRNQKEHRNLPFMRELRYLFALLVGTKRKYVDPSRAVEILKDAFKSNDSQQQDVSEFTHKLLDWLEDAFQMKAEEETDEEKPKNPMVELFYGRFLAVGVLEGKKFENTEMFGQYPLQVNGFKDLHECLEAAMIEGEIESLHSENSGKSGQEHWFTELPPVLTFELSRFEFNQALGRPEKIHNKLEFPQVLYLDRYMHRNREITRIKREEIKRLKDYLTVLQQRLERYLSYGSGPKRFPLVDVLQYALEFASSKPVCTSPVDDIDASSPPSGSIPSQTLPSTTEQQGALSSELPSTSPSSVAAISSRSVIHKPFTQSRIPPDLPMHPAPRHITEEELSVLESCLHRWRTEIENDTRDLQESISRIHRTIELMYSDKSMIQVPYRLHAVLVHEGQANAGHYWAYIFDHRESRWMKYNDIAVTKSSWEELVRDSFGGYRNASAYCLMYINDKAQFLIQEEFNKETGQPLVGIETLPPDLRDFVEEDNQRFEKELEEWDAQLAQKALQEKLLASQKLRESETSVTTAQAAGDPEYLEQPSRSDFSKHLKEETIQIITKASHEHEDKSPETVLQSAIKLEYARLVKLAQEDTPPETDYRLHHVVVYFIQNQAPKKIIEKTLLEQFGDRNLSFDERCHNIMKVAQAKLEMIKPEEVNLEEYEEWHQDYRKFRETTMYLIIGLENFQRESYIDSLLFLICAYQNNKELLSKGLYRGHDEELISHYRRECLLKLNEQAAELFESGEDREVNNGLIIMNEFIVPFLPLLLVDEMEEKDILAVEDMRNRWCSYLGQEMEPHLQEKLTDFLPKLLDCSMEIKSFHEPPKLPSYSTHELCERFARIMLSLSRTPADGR
Method in brief: as §1

[5] = target: T4, USP28 (UniProt Q96RU2)
T4 sequence (whole entry): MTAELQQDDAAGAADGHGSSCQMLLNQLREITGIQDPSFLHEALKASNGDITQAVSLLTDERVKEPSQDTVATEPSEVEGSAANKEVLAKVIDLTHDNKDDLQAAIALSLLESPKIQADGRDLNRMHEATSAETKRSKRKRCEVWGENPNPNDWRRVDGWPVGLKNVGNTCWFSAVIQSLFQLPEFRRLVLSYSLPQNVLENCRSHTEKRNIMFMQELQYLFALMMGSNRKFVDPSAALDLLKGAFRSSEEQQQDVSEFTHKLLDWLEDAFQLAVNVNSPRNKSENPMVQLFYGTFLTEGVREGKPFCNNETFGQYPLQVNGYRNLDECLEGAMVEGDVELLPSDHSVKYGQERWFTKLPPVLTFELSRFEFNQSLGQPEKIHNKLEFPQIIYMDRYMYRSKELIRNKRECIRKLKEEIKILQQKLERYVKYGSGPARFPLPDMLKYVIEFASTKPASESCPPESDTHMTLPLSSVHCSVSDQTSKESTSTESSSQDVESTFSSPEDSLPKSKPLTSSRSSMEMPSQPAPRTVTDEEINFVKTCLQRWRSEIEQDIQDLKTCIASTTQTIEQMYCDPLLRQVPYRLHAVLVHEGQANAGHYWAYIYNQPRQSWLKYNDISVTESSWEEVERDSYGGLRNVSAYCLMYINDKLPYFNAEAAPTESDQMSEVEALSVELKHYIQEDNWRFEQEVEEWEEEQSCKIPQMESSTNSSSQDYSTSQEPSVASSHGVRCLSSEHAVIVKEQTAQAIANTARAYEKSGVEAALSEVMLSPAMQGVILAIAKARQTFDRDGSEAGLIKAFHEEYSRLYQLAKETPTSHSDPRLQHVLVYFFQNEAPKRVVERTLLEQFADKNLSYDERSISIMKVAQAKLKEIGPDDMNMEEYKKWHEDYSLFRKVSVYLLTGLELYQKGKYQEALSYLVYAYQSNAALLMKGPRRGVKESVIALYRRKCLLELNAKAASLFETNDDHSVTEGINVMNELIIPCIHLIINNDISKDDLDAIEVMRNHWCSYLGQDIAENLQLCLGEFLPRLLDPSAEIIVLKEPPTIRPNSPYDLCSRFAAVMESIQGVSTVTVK
Method in brief: as §1

Measured: log2 ratio of Biotin-Ahx-Ub-VS probe labelling

Chain of USP24 (Q9UPU5 whole entry): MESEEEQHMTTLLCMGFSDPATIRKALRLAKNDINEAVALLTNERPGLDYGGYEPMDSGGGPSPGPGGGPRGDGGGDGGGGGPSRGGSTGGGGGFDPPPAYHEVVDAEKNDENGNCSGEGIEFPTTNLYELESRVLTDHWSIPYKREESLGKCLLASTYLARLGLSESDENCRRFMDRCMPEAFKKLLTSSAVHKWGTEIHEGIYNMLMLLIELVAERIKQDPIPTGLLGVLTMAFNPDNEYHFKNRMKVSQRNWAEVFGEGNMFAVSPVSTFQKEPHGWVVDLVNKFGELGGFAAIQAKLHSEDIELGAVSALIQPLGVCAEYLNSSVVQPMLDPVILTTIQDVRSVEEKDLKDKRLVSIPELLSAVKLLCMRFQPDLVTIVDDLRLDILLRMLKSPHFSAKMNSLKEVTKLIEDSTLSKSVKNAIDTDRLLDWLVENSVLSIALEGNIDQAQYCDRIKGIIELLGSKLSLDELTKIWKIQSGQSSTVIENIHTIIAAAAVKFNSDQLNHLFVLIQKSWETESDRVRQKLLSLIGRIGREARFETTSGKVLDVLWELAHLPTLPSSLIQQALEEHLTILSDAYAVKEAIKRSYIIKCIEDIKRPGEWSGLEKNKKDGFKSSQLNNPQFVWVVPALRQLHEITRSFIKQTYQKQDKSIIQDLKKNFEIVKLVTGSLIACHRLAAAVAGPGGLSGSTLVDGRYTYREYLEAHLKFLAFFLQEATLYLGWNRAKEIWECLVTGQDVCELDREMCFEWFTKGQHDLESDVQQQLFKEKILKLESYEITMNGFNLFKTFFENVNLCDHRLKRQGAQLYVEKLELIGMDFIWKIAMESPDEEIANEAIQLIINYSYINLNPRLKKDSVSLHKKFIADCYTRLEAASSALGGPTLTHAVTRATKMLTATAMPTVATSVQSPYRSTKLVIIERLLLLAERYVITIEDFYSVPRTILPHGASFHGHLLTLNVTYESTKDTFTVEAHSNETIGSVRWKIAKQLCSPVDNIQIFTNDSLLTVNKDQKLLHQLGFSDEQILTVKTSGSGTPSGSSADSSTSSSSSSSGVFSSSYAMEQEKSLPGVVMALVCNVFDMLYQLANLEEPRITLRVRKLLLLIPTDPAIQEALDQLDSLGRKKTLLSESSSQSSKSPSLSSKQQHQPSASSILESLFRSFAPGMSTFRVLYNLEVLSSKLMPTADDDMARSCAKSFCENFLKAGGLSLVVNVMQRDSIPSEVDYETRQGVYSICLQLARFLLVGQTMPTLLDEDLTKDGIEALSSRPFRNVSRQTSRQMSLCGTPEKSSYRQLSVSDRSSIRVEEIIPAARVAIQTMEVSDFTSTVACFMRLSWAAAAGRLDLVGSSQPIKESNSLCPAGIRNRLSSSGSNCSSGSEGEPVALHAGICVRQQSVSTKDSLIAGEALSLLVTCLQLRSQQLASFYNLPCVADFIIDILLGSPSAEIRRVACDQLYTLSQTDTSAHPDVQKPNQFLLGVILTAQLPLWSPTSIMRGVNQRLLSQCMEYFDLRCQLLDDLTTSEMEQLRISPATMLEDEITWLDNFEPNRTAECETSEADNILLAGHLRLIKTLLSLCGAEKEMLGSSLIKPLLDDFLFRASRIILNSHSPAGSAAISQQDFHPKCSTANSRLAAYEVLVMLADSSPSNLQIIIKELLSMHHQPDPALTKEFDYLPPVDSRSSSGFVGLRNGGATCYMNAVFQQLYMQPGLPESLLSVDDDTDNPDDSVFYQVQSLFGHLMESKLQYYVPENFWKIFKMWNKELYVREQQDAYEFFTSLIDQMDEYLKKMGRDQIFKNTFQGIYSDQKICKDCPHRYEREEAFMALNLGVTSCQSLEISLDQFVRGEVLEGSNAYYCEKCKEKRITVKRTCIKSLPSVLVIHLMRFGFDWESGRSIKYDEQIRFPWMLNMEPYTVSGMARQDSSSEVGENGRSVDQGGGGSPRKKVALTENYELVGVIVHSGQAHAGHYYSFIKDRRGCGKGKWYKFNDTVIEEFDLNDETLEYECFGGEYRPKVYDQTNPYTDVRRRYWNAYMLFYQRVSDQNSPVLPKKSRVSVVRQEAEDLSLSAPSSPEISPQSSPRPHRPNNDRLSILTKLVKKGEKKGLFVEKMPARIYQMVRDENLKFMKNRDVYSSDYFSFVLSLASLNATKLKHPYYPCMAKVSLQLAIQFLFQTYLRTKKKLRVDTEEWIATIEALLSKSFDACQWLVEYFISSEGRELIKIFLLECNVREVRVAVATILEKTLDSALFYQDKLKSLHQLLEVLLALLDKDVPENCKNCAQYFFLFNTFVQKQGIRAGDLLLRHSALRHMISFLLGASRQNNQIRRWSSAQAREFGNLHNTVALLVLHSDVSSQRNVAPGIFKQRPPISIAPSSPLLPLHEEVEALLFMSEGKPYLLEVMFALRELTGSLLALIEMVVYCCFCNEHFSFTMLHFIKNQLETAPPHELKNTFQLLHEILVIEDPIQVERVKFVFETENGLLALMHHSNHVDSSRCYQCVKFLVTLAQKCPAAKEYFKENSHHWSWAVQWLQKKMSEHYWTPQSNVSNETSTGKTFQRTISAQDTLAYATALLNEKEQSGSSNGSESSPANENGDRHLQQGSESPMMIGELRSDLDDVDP

O=C(CCl)NCc1ccc(N2CCOCC2)nc1
inactive: [1] -0.163 | [2] -0.181 | [3] -0.312 | [4] -0.432 | [5] -0.485
